The text below walks through data of PubChem BioAssay (NCI).

About 83,000 compounds went through this panel and 20% of them were active in at least one assay; those are over-represented in the sample as a whole.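 Note: values are percent growth. 100 is the growth of untreated cells, values between 100 and 0 indicate rising inhibition; between -100 and 0 indicates cell death.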 Values without a mark were called inactive. The source made the active and inactive calls. How the source made its calls: active means growth percent below 10; inactive means the rest.

Common to all, as to assay: NCI-60 one-dose screen, 48 h (100 = growth as untreated, 0 = no growth, -100 = all killed)
The subject of one test is DU-145 prostate. To be noted: 10 µM unless noted.
In the next test the test system is K-562 leukemia. To be noted: 10 µM unless noted.
The next test deals with MALME-3M melanoma. The note with it: 10 µM unless noted.
A further test has as its system MDA-MB-231 breast. To be noted: 10 µM unless noted.
The next test deals with RXF 393 renal. To be noted: 10 µM unless noted.
For a further test, the system named is SF-268 CNS. To be noted: 10 µM unless noted.
The next test deals with SF-295 CNS. The note with it: 10 µM unless noted.
The next test relates to SF-539 CNS. To be noted: 10 µM unless noted.
The subject of the next test is UACC-257 melanoma. To be noted: 10 µM unless noted.
Another test has as its system M14 melanoma. The note with it: 10 µM unless noted.
The next test has as its system HCT-15 colon. The note with it: 10 µM unless noted.
Another test relates to HT29 colon. The note with it: 10 µM unless noted.
The next test concerns SNB-19 CNS. The note with it: 10 µM unless noted.
Another test has as its system U251 CNS. To be noted: 10 µM unless noted.
In the next test the test system is PC-3 prostate. To be noted: 10 µM unless noted.
For a further test, the system named is SK-MEL-5 melanoma. To be noted: 10 µM unless noted.
Another test relates to UACC-62 melanoma. To be noted: 10 µM unless noted.
The next test concerns LOX IMVI melanoma. To be noted: 10 µM.
The subject of another test is SK-MEL-28 melanoma. To be noted: 10 µM unless noted.
The next test has as its system SNB-75 CNS. To be noted: 10 µM unless noted.

As for `Cc1ccc2c(c1)nc(-c1ccccc1)n2CC(=O)N=Nc1c(O)[nH]c2ccc(Br)cc12`, the growth in the test with DU-145 prostate is -10.8% (active); in the test with K-562 leukemia, -7.04% (active); in the test with MALME-3M melanoma it was -85.7% (active); in the test on MDA-MB-231 breast, -76.4% (active); with RXF 393 renal it was -79.9% (active); with SF-268 CNS it was 0.768% (active). The growth is -80.6% (active) in the test with SF-295 CNS; -91.1% (active) with SF-539 CNS; -51.5% (active) with UACC-257 melanoma; -54.6% (active) with M14 melanoma; -79.9% (active) with HCT-15 colon; -67.6% (active) with HT29 colon. The growth in the test on SNB-19 CNS was -30.8% (active); with U251 CNS, -74.3% (active); in the test with PC-3 prostate, -78% (active); with SK-MEL-5 melanoma it was -57.3% (active); in the test on UACC-62 melanoma it was -87.4% (active); in the test with LOX IMVI melanoma it was -93.6% (active). The growth with SK-MEL-28 melanoma is -88.3% (active).
As for `Cc1ccc([C@H]2C(C(=O)c3ccc(Cl)cc3)C3(N[C@@H]2c2ccccc2)C(=O)Nc2ccccc23)cc1` (stereo not given in full), the growth was 80.2% in the test on DU-145 prostate; 11.8% in the test with K-562 leukemia; 20.5% in the test with MALME-3M melanoma; 27.2% in the test with MDA-MB-231 breast; 19% in the test on RXF 393 renal; 61.1% in the test on SF-268 CNS. For the same compound, the growth in the test on SF-295 CNS was 42.6%; in the test on SF-539 CNS it was 83.9%; in the test on UACC-257 melanoma, 26.9%; with M14 melanoma it was 28.7%; in the test on HCT-15 colon, 35.6%; with HT29 colon, 17.8%. For the same compound, the growth with SNB-19 CNS is 41%; in the test on U251 CNS it was 48.6%; in the test on PC-3 prostate, 2.35% (active); in the test on SK-MEL-5 melanoma, 34.3%; in the test with UACC-62 melanoma, 13.4%; in the test with LOX IMVI melanoma it was 25.5%. For the same compound, the growth in the test with SK-MEL-28 melanoma is 32.8%.
With `Cc1ccc(-n2c(-c3cc4ccccc4nc3Cl)noc2=O)cc1`, the growth in the test on DU-145 prostate was 105%; with K-562 leukemia it was 30.6%; with MALME-3M melanoma it was 93.3%; in the test with MDA-MB-231 breast it was 63.6%; in the test on RXF 393 renal, 92.4%; in the test on SF-268 CNS it was 86.7%. Further, the growth was 76.1% in the test with SF-295 CNS; 84% in the test on SF-539 CNS; 95% in the test with UACC-257 melanoma; 72.7% with M14 melanoma; 39.1% in the test on HCT-15 colon; 110% in the test with HT29 colon. The growth with SNB-75 CNS was 40.1%; in the test on U251 CNS, 83.7%; in the test with PC-3 prostate, 75.5%; with SK-MEL-5 melanoma, 66.1%; with UACC-62 melanoma, 56%; in the test with LOX IMVI melanoma, 85.1%. The growth in the test with SK-MEL-28 melanoma is 97.1%.
Regarding `CC1(C)CC[C@]2(C(=O)O)CC[C@]3(C)C(=CCC4[C@@]5(C)C[C@@H](O)[C@@H]6OC(c7ccccc7F)OC[C@@]6(C)C5CC[C@]43C)C2C1` (stereo not given in full), the growth in the test on DU-145 prostate was 20%; in the test with K-562 leukemia, 12.8%; in the test with MALME-3M melanoma it was 28.6%; with MDA-MB-231 breast, 20.5%; in the test with RXF 393 renal, -14.5% (active); with SF-268 CNS, 14.3%. The growth in the test with SF-295 CNS is -0.465% (active); in the test on SF-539 CNS, 5.14% (active); in the test on UACC-257 melanoma it was 24.2%; with M14 melanoma, 17.8%; with HCT-15 colon, 5.25% (active); in the test on HT29 colon, 2.5% (active). Besides, the growth is 20.3% with SNB-19 CNS; 3.62% (active) in the test on U251 CNS; 16% in the test on PC-3 prostate; -34.6% (active) in the test with SK-MEL-5 melanoma; 0.203% (active) in the test with UACC-62 melanoma; -1.57% (active) with LOX IMVI melanoma.
Take `COc1ccc2[nH]c(=O)c(CSc3nccc(-c4ccc(OC)c(OC)c4)n3)cc2c1`: the growth with DU-145 prostate was 37.4%; with K-562 leukemia, 11.4%; in the test with MALME-3M melanoma, -2.09% (active); with MDA-MB-231 breast it was 6.47% (active); in the test on RXF 393 renal, -13.7% (active); in the test with SF-268 CNS, 28%. Besides, the growth with SF-295 CNS is -30.4% (active); with SF-539 CNS it was 24.7%; in the test on UACC-257 melanoma, 38.9%; in the test on M14 melanoma, 47.8%; with HCT-15 colon, 16.4%; in the test on HT29 colon, 16.2%. Moreover, the growth with SNB-19 CNS is 21.4%; in the test on U251 CNS, 26%; with PC-3 prostate it was 5.92% (active); in the test with SK-MEL-5 melanoma it was -1.05% (active); in the test with UACC-62 melanoma, 27.9%; in the test with LOX IMVI melanoma it was 24.5%. Also, the growth in the test with SK-MEL-28 melanoma was 42.7%.
`CN(C)CCOc1ccc(C(=O)C2[C@H](c3ccc(Cl)cc3)[C@@H](c3ccccc3)NC23C(=O)Nc2ccc(Br)cc23)cc1` (stereo not given in full): the growth is 14.3% with DU-145 prostate; -32.3% (active) in the test on K-562 leukemia; -50.2% (active) in the test on MALME-3M melanoma; -20.5% (active) in the test with MDA-MB-231 breast; -0.638% (active) in the test with RXF 393 renal; 41.8% in the test on SF-268 CNS. Also, the growth was -53.4% (active) with SF-295 CNS; 13% in the test with SF-539 CNS; 53.8% in the test with UACC-257 melanoma; -71.5% (active) in the test with M14 melanoma; -81.5% (active) in the test on HCT-15 colon; -85.7% (active) in the test with HT29 colon. The growth is 54.1% with SNB-19 CNS; -93.2% (active) in the test with U251 CNS; -3.48% (active) with PC-3 prostate; -16.1% (active) with SK-MEL-5 melanoma; 43.3% in the test on UACC-62 melanoma; -100% (active) in the test on LOX IMVI melanoma.
Regarding `O=C(Cn1c(/C=C/c2ccccc2)nc2ccccc2c1=O)Nc1ccc(Cl)cc1`, the growth is 71.3% in the test on DU-145 prostate; 85.2% in the test on K-562 leukemia; 59.1% in the test on MALME-3M melanoma; 4.32% (active) in the test with MDA-MB-231 breast; -8.9% (active) in the test on RXF 393 renal; 75.2% in the test with SF-268 CNS. Moreover, the growth in the test with SF-295 CNS was 59.1%; in the test with SF-539 CNS, 58.7%; in the test with UACC-257 melanoma, 83.6%; with M14 melanoma, 81.7%; in the test on HCT-15 colon, 78%; in the test on HT29 colon it was 75.5%. Also, the growth with SNB-19 CNS was 52.8%; in the test on U251 CNS, 20.1%; in the test on PC-3 prostate, 72.6%; in the test with SK-MEL-5 melanoma, 103%; in the test with UACC-62 melanoma, 90.4%; with LOX IMVI melanoma, 25.4%. For the same compound, the growth with SK-MEL-28 melanoma was 108%.
As to `Cc1ccc(C2=NN(c3nc(-c4cc5ccccc5oc4=O)cs3)C(c3ccc(C)cc3)C2)cc1` (stereo not given), the growth in the test with DU-145 prostate was 113%; in the test on K-562 leukemia, 101%; in the test on MALME-3M melanoma, 91.6%; in the test with MDA-MB-231 breast, 84.4%; in the test on RXF 393 renal, 103%; with SF-268 CNS, 120%. Besides, the growth was 99.6% in the test on SF-295 CNS; 93.9% in the test on SF-539 CNS; 112% with UACC-257 melanoma; 106% in the test with M14 melanoma; 91.7% with HCT-15 colon; 124% with HT29 colon. Also, the growth in the test with SNB-19 CNS was 94.7%; in the test on U251 CNS, 99.9%; with PC-3 prostate, 99.9%; in the test on SK-MEL-5 melanoma, 101%; with UACC-62 melanoma, 91.2%; with LOX IMVI melanoma, 91.2%. In addition, the growth in the test on SK-MEL-28 melanoma is 123%.
